Data as given in PubChem BioAssay (NCATS).
Results filed as inconclusive are left out. Activity calls are given as the source filed them. Calls follow the shape of the dose curve; as a rule, active = well fitted inhibition curve with a large enough effect; inconclusive = small, poorly fitted or top-dose-only effect; inactive = no such curve, though single readings can be large or run the other way.

Assay: Primary qHTS for small molecule stabilizers of the endoplasmic reticulum resident proteome: Secreted ER Calcium Modulated Protein (SERCaMP) assay (AID 1508630)
Conditions: SH-SY5Y GLuc-SERCaMP (Gaussia luciferase released on ER calcium loss) secretion, thapsigargin, luminescence; series mostly up to 38.4 µM; activity change, negative = inhibition: at the top concentration
From the text: Assay Provider: Brandon K. Harvey Ph.D.
National Institute on Drug Abuse, National Institutes of Health, Baltimore, MD
Endoplasmic reticulum (ER) dysregulation is associated with human pathologies including neurodegenerative, cardiovascular, muscular, and diabetic conditions. Maintenance of ER calcium is critical for functions of the ER and its depletion can lead to loss of ER resident proteins, in a process termed exodosis. Therapeutic compounds capable of attenuating the redistribution of ER proteins under pathological conditions may slow or stop disease progression. To identify such compounds, we performed a quantitative high-throughput screen (qHTS) using the SERCaMP assay, which monitors secretion of ER resident proteins triggered by calcium depletion.
SERCaMP was initially developed as a reporter of ER calcium homeostasis using a Gaussia luciferase with a modified signal peptide and carboxy-terminus (GLuc-SERCaMP), modifications that confer secretion of the reporter in response to ER calcium depletion (Henderson et al., 2014). The assay was used to screen 9,501 compounds, including a collection of drugs approved by the FDA (US), EMA (EU), NHI (Japan), and HC (Canada) regulatory agencies (Huang et al., 2011). Since the SERCaMP reporter reflects the exodosis phenomenon (Trychta et al., 2018a), compounds identified in the screen have the potential to prevent exodosis by different mechanisms such as stabilizing ER calcium or augmenting ERS retrieval.
1. Henderson, M.J., Wires, E.S., Trychta, K.A., Richie, C.T., and Harvey, B.K. (2014). SERCaMP: a carboxy-terminal protein modification that enables monitoring of ER calcium homeostasis. Mol Biol Cell 25, 2828-2839.
2. Huang, R., Southall, N., Wang, Y., Yasgar, A., Shinn, P., Jadhav, A., Nguyen, D.T., and Austin, C.P. (2011). The NCGC pharmaceutical collection: a comprehensive resource of clinically approved drugs enabling repurposing and chemical genomics. Sci Transl Med 3, 80ps16.
3. Trychta, K.A., Back, S., Henderson, M.J., and Harvey, B.K. (2018a). KDEL Receptors Are Differentially Regulated to Maintain the ER Proteome under Calcium Deficiency. Cell Rep 25, 1829-1840 e1826.
SEQUENCE No. (1, 2, 3, etc.); […] (e.g., Cells, Incubation, Reagent, etc.); VALUE and DESCRIPTION.
1; Reagent; 5 uL; 1000 SH-SY5Y cells per wells
3; Compound; 23 nL; Control inhibitor / compound library
5; Reagent; 100 nM; Thapsigargin
7; Reagent; 1 uL; 0.5x coelenterazine
8; Detection; Luminescence; ViewLux imaging system
NOTES (numbers refer to sequence above)
1; SH-SY5Y human neuroblastoma cells stably expressing GLuc-SERCaMP (SH-SY5Y-GLuc-ASARTDL) cells were seeded in 1,536 well white tissue culture treated plates (Corning, Cat# 7464) in DMEM-high glucose-sodium pyruvate (ThermoFisher Scientific, Cat #10569) supplemented with 10% bovine growth serum (Hyclone), 10 U/ml penicillin (Gibco), 10 ug/ml streptomycin (Gibco), and 20 mM HEPES.
2; Assay plates were incubated for 5 hour at 37C in a humidified incubator containing 5% CO2.
3; qHTS libraries (23 nl, final concentrations of 1.53 uM, 7.67 uM, 38.3 uM) or controls (neutral control: DMSO, positive control: dantrolene) were added using a Kalypsis pin-tool Robotic System equipped with 1536 pinheads.
4; Cells were then incubated for 16 hours at 37C, 5% CO2.
5; Thapsigargin was added at 100 nM to deplete ER calcium stores.
6; Cells were incubated for 4 hour (37 °C, 5% CO2)
7; Gaussia luciferase in the medium was measured by adding 1 ul of 0.5x coelenterazine (final concentration 0.07x) prepared in Gaussia Luciferase Glow Assay Buffer (Pierce), without addition of the Cell Lysis Buffer Reagent.
8; Luminescence was measured using a ViewLux […] CCD imaging system (Perkin Elmer) equipped with clear filters. […] The same controls were also used for the calculation of the Z' factor, a measure of assay quality control, as previously described (Zhang et al., 1999). […]
% is scaled to controls: 0 for no effect and ±100 for the full control effect.

Compound	activity change, negative = inhibition	Potency
COc1cc(Cl)cn2c(-c3cccc(NC4CNC4)n3)cnc12	9.1% (inactive)	–
Cc1ccc(S(=O)(=O)Nc2nc3ccccc3nc2Nc2ccc3nsnc3c2)cc1	104% [at 21.6 µM] (inactive)	–
C=C1c2cccc(O)c2C(O)=C2C(=O)[C@@]3(O)C(O)=C(C(N)=O)C(=O)[C@@H](N(C)C)[C@@H]3[C@@H](O)[C@H]12	6.95% (inactive)	–
CN(C)CC[C@H](CSc1ccccc1)Nc1ccc(S(=O)(=O)NC(=O)c2ccc(N3CCN(Cc4ccccc4-c4ccc(Cl)cc4)CC3)cc2)cc1[N+](=O)[O-]	383% (inactive)	–
Cc1c(C(=O)Nc2ccc(N3C[C@@H](C)O[C@@H](C)C3)nc2)cccc1-c1ccc(OC(F)(F)F)cc1	0% (inactive)	–
O=C(O)Cc1cccc(OCCCN(Cc2cccc(C(F)(F)F)c2Cl)CC(c2ccccc2)c2ccccc2)c1	–	inactive
O=C(CC12CC3CC(CC(C3)C1)C2)Nc1cccc2nc(NCCNCCO)ccc12	66.3% (inactive)	–
O=c1cc(-c2ccc(O)c(O)c2)oc2cc(O)cc(O)c12	332% (inactive)	–
C[C@@H](N)c1ccc(C(=O)Nc2ccnc3[nH]ccc23)cc1	0% (inactive)	–
Cn1c(=O)c(-c2c(Cl)cccc2Cl)cc2cnc(Nc3cccc(C(=O)O)c3)nc21	0% (inactive)	–
CC(C)C[C@@H](C(=O)N[C@H](C(=O)OC1CCCC1)c1ccccc1)[C@H](O)C(=O)NO	81.2% (inactive)	–
CC1(COc2ccc3c(c2)ncn3-c2ccc3cccc(N4CCC(N)CC4)c3n2)COC1	140% (inactive)	–
O=C(Nc1cccc2c(=O)cc(-c3nn[nH]n3)oc12)c1ccc(OCCCCc2ccccc2)cc1	246% (inactive)	–
FC(F)(F)c1ccc(C=Cc2nc(COc3ccc(CCCCn4ccnn4)cc3)co2)cc1	0% (inactive)	–
Cc1cc(CS(=O)(=O)c2ccccc2)cc(OCc2ccc(CN3CCC[C@H]3CO)cc2)c1	-19.9% (inactive)	–
COc1cc2c(cc1Cc1cccc(Cl)c1F)c(=O)c(C(=O)O)cn2[C@H](CO)C(C)C	61.5% (inactive)	–
CNC(=O)c1cc(Oc2ccc(NC(=O)Nc3ccc(Cl)c(C(F)(F)F)c3)c(F)c2)ccn1	252% (inactive)	–
NS(=O)(=O)c1ccc(Nc2nc(OCC3CCCCC3)c3[nH]cnc3n2)cc1	10.7% (inactive)	–
C[C@]12C=CC(=O)C=C1CC[C@@H]1[C@@H]2[C@@H](O)C[C@@]2(C)[C@@H]1CC[C@]2(O)C(=O)CO	67.4% (inactive)	–
CC(C)Oc1cc(Nc2nc(N[C@@H](C)c3ccc(F)cn3)ncc2Cl)[nH]n1	0% (inactive)	–

Compound	activity change, negative = inhibition	Potency
O=[N+]([O-])c1ccc(Nc2ccccc2-c2ccccc2)c2nonc12	-15.9% (inactive)	–
COc1nccc(-c2c(-c3ccc(F)cc3)ncn2C2CCNCC2)n1	8.63% (inactive)	–
COc1cc2nccc(Oc3ccc(NC(=O)Nc4ccc(F)cc4F)c(F)c3)c2cc1OC	–	inactive
O=C(Nc1cccc(Cl)c1)Nc1ncc(CCNc2ncnc3ccsc23)s1	0% (inactive)	–
C[C@@H](O)[C@H]1C(=O)N2C(C(=O)OCOC(=O)C(C)(C)C)=C(SC3CN(C4=NCCS4)C3)[C@H](C)[C@H]12	-10.6% (inactive)	–
CNC(=O)c1c(-c2ccc(F)cc2)oc2cc(N(CCO)S(C)(=O)=O)c(C3CC3)cc12	0% (inactive)	–
COc1cc(F)c(C(C)C)cc1-c1ccc(C(F)(F)F)cc1CN1C(=O)O[C@H](c2cc(C(F)(F)F)cc(C(F)(F)F)c2)[C@@H]1C	113% (inactive)	–
CC(C)N(CCCNC(=O)Nc1ccc(C(C)(C)C)cc1)C[C@H]1O[C@@H](n2cc(Br)c3c(N)ncnc32)[C@H](O)[C@H]1O	338% (inactive)	–
CC1(C)CC(=O)c2c(C(F)(F)F)nn(-c3ccc(C(N)=O)c(NC4CCC(O)CC4)c3)c2C1 (stereo not given)	91.2% (inactive)	–
Fc1ccc(C(c2ccc(F)cc2)N2CCN(CC=Cc3ccccc3)CC2)cc1	0% (inactive)	–
Cc1ccc2c(=O)c3cccc(CC(=O)O)c3oc2c1C	7.82% (inactive)	–
COc1ccc2cc1Oc1ccc(cc1)C[C@H]1c3cc(c(OC)cc3CCN1C)Oc1c(OC)c(OC)cc3c1[C@H](C2)N(C)CC3	–	inactive
CNC(=O)c1ccc2c(C(=Nc3cccc(CN(C)C)c3)c3ccccc3)c(O)[nH]c2c1	219% (inactive)	–
CC[C@H](NC(=O)[C@H](C)NC)C(=O)N1C[C@@H](O)C[C@H]1Cc1c(-c2[nH]c3cc(F)ccc3c2C[C@H]2C[C@H](O)CN2C(=O)[C@H](CC)NC(=O)[C@H](C)NC)[nH]c2cc(F)ccc12	110% (inactive)	–
CNc1nc(Nc2ccc(C(=O)N3CCOCC3)cc2OC)ncc1Cl	221% (inactive)	–
CC(=O)OCC(=O)[C@@]1(O)CC[C@H]2[C@@H]3CCC4=CC(=O)C=C[C@]4(C)[C@@H]3[C@@H](O)C[C@@]21C	7.5% (inactive)	–
Cc1ccccc1C(=O)c1ccc(Nc2ccc(Br)cc2N)cc1Cl	-41.3% (inactive)	–
CN(C)c1ccc(-c2nc3ncc(Cl)c(N4CCN(CC(=O)Nc5nccs5)CC4)c3[nH]2)cc1	0% (inactive)	–
COc1cccc(OC)c1-c1cc(C(=O)NC2(C(=O)O)C3CC4CC(C3)CC2C4)nn1-c1ccnc2cc(Cl)ccc12 (stereo not given)	22.8% (inactive)	–
CCOC(=O)c1c(CSc2ccccc2)n(C)c2cc(Br)c(O)c(CN(C)C)c12	-28.6% (inactive)	–
